# Records with an inconclusive call do not appear. Where a call stands in place of a potency, no number is given. Some structures have more than one record in an assay (separate samples or runs), and their calls can disagree. The source made the active and inactive calls. Unless noted, calls come from the whole dose curve; as a rule, active = well fitted curve in the direction sought with a large enough effect in the repeat runs; inconclusive = weak or mixed curves; inactive = no such curve, though single readings can be large; an effect the other way counts as inactive or inconclusive.
# How the values were obtained:
# [1] = target: Nuclear receptor subfamily 1 group I member 2 (Rattus norvegicus) (UniProt Q9R1A7); test: Rat pregnane X receptor (rPXR) activation by small molecules, qHTS assay (AID 1346983); conditions: rPXR luciferase reporter cells, One-Glo luminescence, 24 h; max activation: stronger effect = higher value; note: nearly all actives have a fitted effect of over 20% in size
# Chain of Nuclear receptor subfamily 1 group I member 2 (Rattus norvegicus) (Q9R1A7 whole entry, looked up): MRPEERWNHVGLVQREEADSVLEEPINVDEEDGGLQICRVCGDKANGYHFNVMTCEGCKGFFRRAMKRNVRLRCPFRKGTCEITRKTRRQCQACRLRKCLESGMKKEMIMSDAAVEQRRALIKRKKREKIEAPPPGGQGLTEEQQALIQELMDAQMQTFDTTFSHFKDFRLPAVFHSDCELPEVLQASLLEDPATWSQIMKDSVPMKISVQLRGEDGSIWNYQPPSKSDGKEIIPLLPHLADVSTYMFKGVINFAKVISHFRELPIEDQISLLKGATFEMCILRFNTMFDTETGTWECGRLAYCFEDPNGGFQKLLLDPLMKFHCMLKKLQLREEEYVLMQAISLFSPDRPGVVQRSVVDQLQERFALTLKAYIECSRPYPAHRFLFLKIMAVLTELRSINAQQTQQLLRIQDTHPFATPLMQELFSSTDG
# Method in brief: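 Cell-based rPXR luciferase reporter assay, 2,000 cells per well, rested 5hr at 37 C before compound addition in DMSO, then 24 hr at 37 C. One-Glo reagent was added and luminescence read after 30 min at room temperature.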
# [2] = target: Nuclear receptor subfamily 1 group I member 2 (Homo sapiens) (UniProt O75469); test: CYP3A4 induction through human pregnane X receptor (PXR) by small molecules, qHTS assay (AID 1346984); note: nearly all actives have a fitted effect of over 40% in size; note: potency is the fitted concentration of half-maximal effect
# Method in brief: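 Luminescence readout: luciferase signal after One-Glo (30 min, room temperature), following 3 h at 37C with 3uM final Luciferin-IPA P450 substrate. Cells were DPX-2 (HepG2, PXR/CYP3A4-luc co-transfected) dosed for 24 h.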
# [3] = target: Nuclear receptor subfamily 1 group I member 2 (Homo sapiens) (UniProt O75469); test: Human pregnane X receptor (PXR) activation by small molecules, qHTS assay (AID 1346985); note: nearly all actives have a fitted effect of over 40% in size; note: potency is the fitted concentration of half-maximal effect
# Method in brief: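 DPX-2 cells (HepG2 co-transfected with a PXR response element and a CYP3A4-promoter luciferase construct) were seeded at 2,000 per well, rested 5 hr at 37C, then exposed to DMSO-dissolved compounds for 24 hr. Activation was read as luciferase luminescence.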
# [4] = target: Glucocorticoid receptor (Homo sapiens) (UniProt P04150); test: qHTS assay to identify small molecule agonists of the glucocorticoid receptor (GR) signaling pathway (AID 720691; active = well fitted activation curve with a large enough effect in the signal ratio in the repeat runs, not every such curve was filed as active; the % refers to the signal ratio)
# Chain of Glucocorticoid receptor (Homo sapiens) (P04150 whole entry, looked up): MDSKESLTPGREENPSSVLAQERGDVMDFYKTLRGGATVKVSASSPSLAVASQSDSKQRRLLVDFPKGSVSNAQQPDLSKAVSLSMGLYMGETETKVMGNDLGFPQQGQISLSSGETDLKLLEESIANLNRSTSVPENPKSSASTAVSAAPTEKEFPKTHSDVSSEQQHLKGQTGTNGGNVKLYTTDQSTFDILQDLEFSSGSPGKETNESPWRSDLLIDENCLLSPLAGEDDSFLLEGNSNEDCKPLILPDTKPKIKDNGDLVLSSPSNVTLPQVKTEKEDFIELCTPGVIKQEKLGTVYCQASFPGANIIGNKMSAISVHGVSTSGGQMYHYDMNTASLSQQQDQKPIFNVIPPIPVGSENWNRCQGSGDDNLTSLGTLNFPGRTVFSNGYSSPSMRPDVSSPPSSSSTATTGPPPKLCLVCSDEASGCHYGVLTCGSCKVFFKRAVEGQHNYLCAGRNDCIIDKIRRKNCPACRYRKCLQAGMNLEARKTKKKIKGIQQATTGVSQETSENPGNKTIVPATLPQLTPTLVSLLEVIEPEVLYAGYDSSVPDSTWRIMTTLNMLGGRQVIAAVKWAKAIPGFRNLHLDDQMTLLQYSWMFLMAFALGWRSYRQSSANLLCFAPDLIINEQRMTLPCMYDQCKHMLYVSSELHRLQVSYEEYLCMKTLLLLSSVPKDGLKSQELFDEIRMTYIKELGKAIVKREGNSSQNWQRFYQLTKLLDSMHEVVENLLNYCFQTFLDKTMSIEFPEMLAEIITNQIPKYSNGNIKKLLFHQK
# Method in brief: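 Fluorescence intensity from LiveBLAzer B/G FRET substrate (2 h, room temperature) reports beta-lactamase expression driven by the glucocorticoid response element in GR-bla HeLa cells after 18 h compound exposure at 37 C.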
# [5] = target: Acetylcholinesterase (Homo sapiens) (UniProt P22303); test: Acetylcholinesterase (AChE) small molecule antagonists: colormetric cell-based qHTS assay (AID 1347395; calls by dose curve; note: nearly all actives have a fitted effect of over 30% in size; note: potency is the fitted concentration of half-maximal effect)
# Chain of Acetylcholinesterase (Homo sapiens) (P22303 whole entry, looked up): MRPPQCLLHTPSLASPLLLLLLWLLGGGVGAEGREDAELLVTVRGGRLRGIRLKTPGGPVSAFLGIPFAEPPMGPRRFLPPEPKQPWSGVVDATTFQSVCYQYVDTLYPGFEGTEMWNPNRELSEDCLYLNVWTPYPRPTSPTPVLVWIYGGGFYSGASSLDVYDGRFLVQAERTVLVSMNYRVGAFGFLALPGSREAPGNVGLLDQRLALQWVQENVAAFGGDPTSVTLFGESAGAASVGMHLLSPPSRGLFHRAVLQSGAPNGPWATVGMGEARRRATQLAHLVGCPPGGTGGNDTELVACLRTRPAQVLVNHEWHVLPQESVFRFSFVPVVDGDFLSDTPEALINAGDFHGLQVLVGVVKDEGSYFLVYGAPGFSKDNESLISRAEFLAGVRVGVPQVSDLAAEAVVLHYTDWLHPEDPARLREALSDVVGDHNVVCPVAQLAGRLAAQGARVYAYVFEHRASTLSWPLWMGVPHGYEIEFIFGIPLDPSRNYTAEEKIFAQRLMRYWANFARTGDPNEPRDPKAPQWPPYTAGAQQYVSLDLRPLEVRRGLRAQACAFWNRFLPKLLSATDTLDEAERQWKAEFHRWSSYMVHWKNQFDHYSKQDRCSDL
# Method in brief: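 Colorimetric readout: DTNB quantifies thiocholine from acetylthiocholine hydrolysed by endogenous AChE of SH-SY5Y cells (2,000/well, plated overnight). Compound pretreatment 30 min, substrate incubation 90 min, both 37 C.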
# [6] = target: Acetylcholinesterase (Homo sapiens) (UniProt P22303); test: Acetylcholinesterase (AChE) small molecule antagonists: enzyme-based qHTS assay (AID 1347397; calls by dose curve; note: nearly all actives have a fitted effect of over 55% in size); conditions: Potency: AChE enzyme activity inhibition; outcome: AChE enzyme activity inhibition
# Method in brief: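 Recombinant human AChE, dispensed at 50 mU/mL, was preincubated with Tox21 10K compounds or DMSO vehicle for 30 min at room temperature. DTNB plus acetylthiocholine was then added, and thiocholine was measured colorimetrically after a further 10 min.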
# [7] = target: Androgen receptor (Homo sapiens) (UniProt P10275); test: qHTS assay to identify small molecule antagonists of the androgen receptor (AR) signaling pathway (AID 743035; active = well fitted inhibition curve with a large enough effect in the signal ratio in the repeat runs, not every such curve was filed as active; the % refers to the signal ratio; note: potency is the fitted concentration of half-maximal effect)
# Chain of Androgen receptor (Homo sapiens) (P10275 whole entry, looked up): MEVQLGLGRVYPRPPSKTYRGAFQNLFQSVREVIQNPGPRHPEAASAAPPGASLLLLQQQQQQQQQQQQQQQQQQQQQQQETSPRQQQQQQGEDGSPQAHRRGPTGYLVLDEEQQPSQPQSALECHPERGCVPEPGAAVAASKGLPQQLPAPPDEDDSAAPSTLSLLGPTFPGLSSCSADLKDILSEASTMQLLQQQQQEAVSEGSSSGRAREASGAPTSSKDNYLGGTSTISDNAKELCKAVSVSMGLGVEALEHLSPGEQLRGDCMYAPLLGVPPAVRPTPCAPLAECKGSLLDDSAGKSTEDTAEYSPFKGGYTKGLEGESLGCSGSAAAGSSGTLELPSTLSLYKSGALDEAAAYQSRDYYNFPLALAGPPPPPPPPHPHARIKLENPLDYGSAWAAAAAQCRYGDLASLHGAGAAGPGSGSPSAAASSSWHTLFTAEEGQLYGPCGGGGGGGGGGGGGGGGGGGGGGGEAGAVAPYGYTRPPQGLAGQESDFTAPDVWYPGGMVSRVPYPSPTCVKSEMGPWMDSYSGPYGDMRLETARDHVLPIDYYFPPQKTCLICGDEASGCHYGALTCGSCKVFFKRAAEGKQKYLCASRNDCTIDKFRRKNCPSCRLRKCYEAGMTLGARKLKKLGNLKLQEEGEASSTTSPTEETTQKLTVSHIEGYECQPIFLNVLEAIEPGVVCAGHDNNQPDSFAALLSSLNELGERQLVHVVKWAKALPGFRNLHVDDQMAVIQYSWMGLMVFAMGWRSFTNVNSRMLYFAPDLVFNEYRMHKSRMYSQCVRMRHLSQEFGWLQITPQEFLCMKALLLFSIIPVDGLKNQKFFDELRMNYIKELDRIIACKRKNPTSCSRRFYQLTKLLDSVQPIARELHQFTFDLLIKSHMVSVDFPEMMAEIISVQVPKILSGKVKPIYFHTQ
# Method in brief: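 Fluorescence from a beta-lactamase FRET substrate (LiveBLAzer B/G, 2 h, room temperature) measured inhibition of R1881-stimulated signaling in GeneBLAzer AR-UAS-bla HEK293 cells exposed to compound for 16 h at 37C.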
# [8] = target: Androgen receptor (Homo sapiens) (UniProt P10275); test: qHTS assay to identify small molecule antagonists of the androgen receptor (AR) signaling pathway using the MDA cell line (AID 743042; note: nearly all actives have a fitted effect of over 55% in size; note: potency is the fitted concentration of half-maximal effect)
# Method in brief: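 MDA-kb2 cells (human breast carcinoma, stably carrying an MMTV-luciferase reporter responsive to AR and GR) were plated at 3,000 cells/well and preincubated 5 hr at 37C, then given compound plus R1881 agonist for 16 h. ONE-Glo luminescence was read.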
# [9] = target: Androgen receptor (Homo sapiens) (UniProt P10275); test: qHTS assay to identify small molecule agonists of the androgen receptor (AR) signaling pathway using the MDA cell line (AID 743040; note: nearly all actives have a fitted effect of over 20% in size; note: potency is the fitted concentration of half-maximal effect)
# Method in brief: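 MDA-kb2 breast carcinoma cells stably carrying an MMTV-driven luciferase reporter (AR- and GR-responsive) were seeded and held 5 h at 37C, 0% CO2, then exposed to compounds in DMSO for 16 h. Luminescence was read 30 min after ONE-Glo addition.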
# [10] = target: Androgen receptor (Homo sapiens) (UniProt P10275); test: qHTS assay to identify small molecule agonists of the androgen receptor (AR) signaling pathway (AID 743036; active = well fitted activation curve with a large enough effect in the signal ratio in the repeat runs, with a control signal flat, not every such curve was filed as active; the % refers to the signal ratio; note: potency is the fitted concentration of half-maximal effect)
# Method in brief: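 Activation was read as beta-lactamase FRET signal from LiveBLAzer B/G substrate, added for 2 h at room temperature. Before that, GeneBLAzer AR-UAS-bla GripTite (HEK293) cells had 16 h compound exposure at 37C.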
# [11] = target: Acetylcholinesterase (Homo sapiens) (UniProt P22303); test: Acetylcholinesterase (AChE) small molecule antagonists: fluorescence cell-based qHTS assay (AID 1347398; calls by dose curve; note: nearly all actives have a fitted effect of over 50% in size); conditions: Potency: AChE activity; outcome: AChE activity
# Method in brief: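 Human SH-SY5Y cells were plated overnight at 37 C, exposed to compound for 30 min at 37 C, 5% CO2, then given acetylthiocholine plus Thiolite Green for 40 min at room temperature; thiocholine fluorescence (Ex/Em 490/520 nm) reports endogenous AChE activity.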
# [12] = target: Acetylcholinesterase (Homo sapiens) (UniProt P22303); test: Acetylcholinesterase (AChE) small molecule antagonists: enzyme-based qHTS assay with human liver microsomes (AID 1347399; calls by dose curve; note: nearly all actives have a fitted effect of over 60% in size); conditions: Potency: qHTS inhibition; outcome: qHTS inhibition
# Method in brief: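 Recombinant human AChE (50 mU/mL in the enzyme mix) and human liver microsomes (0.25 mg/mL final) were preincubated with compound and NADPH (0.25 mg/mL final) for 30 min at 37 C. Acetylthiocholine/DTNB was then added; thiocholine was read colorimetrically after 10 min at room temperature.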
smiles,measurement,setting,value
CC(=O)[C@H]1CC[C@H]2[C@@H]3CC[C@@H]4C[C@H](O)CC[C@]4(C)[C@H]3CC[C@]12C,max activation,[1],6.21% (inactive)
same,Potency,[2],inactive
same,Potency,[3],inactive
CC[N+](C)(CC)CCOC(=O)C(O)(c1ccccc1)c1ccccc1,Potency,[4],inactive
same,Potency,[2],inactive
same,Potency,[3],inactive
CCN(CC#N)c1cccc(C)c1,Potency,[5],inactive
same,Potency,[6],inactive
Cc1cc(C)cc(C(=O)OC2C[C@H]3CC[C@@H](C2)N3C)c1 (some centres not stated),max activation,[1],-1.64% (inactive)
C=C[C@H]1CN2CC[C@H]1C[C@H]2[C@H](OC(=O)OCC)c1ccnc2ccc(OC)cc12,Potency,[4],inactive
same,Potency,[2],inactive
CC(=O)O[C@H]1C[C@H](O[C@H]2[C@@H](O)C[C@H](O[C@H]3[C@@H](O)C[C@H](O[C@H]4CC[C@@]5(C)[C@H](CC[C@@H]6[C@@H]5C[C@@H](O)[C@]5(C)[C@@H](C7=CC(=O)OC7)CC[C@]65O)C4)O[C@@H]3C)O[C@@H]2C)O[C@H](C)[C@H]1O[C@@H]1O[C@H](CO)[C@@H](O)[C@H](O)[C@H]1O,Potency,[3],inactive
CCOCC(=O)O,Potency,[5],36.4 µM (active) and inactive
same,Potency,[6],inactive
CC(=O)OC1CN2CCC1CC2 (configuration not stated),Potency,[4],inactive
same,Potency,[2],inactive
same,Potency,[3],inactive
C[C@]12CC[C@H]3[C@@H](CCC4=CC(=O)CC[C@@]43C)[C@@H]1CC[C@H]2O,max activation,[1],-0.613% (inactive)
same,Potency,[2],inactive
C[C@H]1CC[C@]2(NC1)O[C@H]1C[C@H]3[C@@H]4CC[C@H]5C[C@@H](O)CC[C@]5(C)[C@H]4CC[C@]3(C)[C@H]1[C@@H]2C,max activation,[1],11.8% (inactive)
same,Potency,[2],inactive
same,Potency,[3],inactive
CO[C@H]1[C@@H](O)C[C@H](O[C@H]2[C@@H](O)C[C@H](O[C@H]3[C@@H](O)C[C@H](O[C@H]4CC[C@@]5(C)[C@H](CC[C@@H]6[C@@H]5C[C@@H](O)[C@]5(C)[C@@H](C7=CC(=O)OC7)CC[C@]65O)C4)O[C@@H]3C)O[C@@H]2C)O[C@@H]1C,Potency,[7],338 nM (active)
same,Potency,[8],1680 nM (active)
same,max activation,[1],-4.43% (inactive)
same,Potency,[2],inactive
same,Potency,[3],inactive
CNC(=O)Oc1ccccc1C(=O)Nc1ccccc1,Potency,[9],inactive
same,Potency,[8],inactive
same,Potency,[2],14100 nM (active)
same,Potency,[3],22400 nM (active)
C[C@]12C[C@H]3S[C@H]3C[C@@H]1CC[C@@H]1[C@@H]2CC[C@]2(C)[C@@H](O)CC[C@@H]12,Potency,[4],inactive
same,Potency,[10],3.2 nM (active)
same,Potency,[9],0.3 nM (active)
same,Potency,[8],inactive
same,max activation,[1],11.2% (inactive)
same,Potency,[2],inactive
same,Potency,[3],inactive
CN(C)[C@H](Cc1ccccc1)c1ccccc1,Potency,[4],inactive
same,Potency,[2],inactive
same,Potency,[3],inactive
COc1ccc(-c2nc3ccc(C4=NNC(=O)CC4C)cc3[nH]2)cc1 (configuration not stated),Potency,[5],inactive
same,Potency,[6],inactive
COC(=O)C1=C(C)NC(C)=C(C(=O)OCCN(C)Cc2ccccc2)C1c1cccc([N+](=O)[O-])c1 (configuration not stated),Potency,[5],inactive
same,Potency,[6],inactive
CNC(=O)OCC[N+](C)(C)C,Potency,[4],inactive
same,Potency,[2],inactive
same,Potency,[3],inactive
CC1=CC(=O)c2ccccc2C1=O,Potency,[5],inactive
same,Potency,[6],inactive
NCCNCCNCCNCCN,Potency,[5],79.3 µM (active)
same,"activity, negative = inhibition",[5],4.34% [at 10.5 µM] (inactive)
same,Potency,[6],inactive
same,"activity change, negative = inhibition",[11],0.135% [at 10.5 µM] (inactive)
same,Potency,[12],inactive
O=C1OC2(c3cc(Br)c(O)cc3Oc3c2cc(Br)c(O)[c]3[Hg])c2ccccc21 (configuration not stated),Potency,[2],inactive
same,Potency,[3],inactive
C[C@]12C=CC(=O)C=C1CC[C@@H]1[C@@H]2CC[C@]2(C)OC(=O)CC[C@@H]12,Potency,[2],inactive
same,Potency,[3],inactive
[H+].[H+].[Hg+2].[O-]B([O-])[O-].[c-]1ccccc1,max activation,[1],-22% (inactive)
same,Potency,[2],inactive
CCCCC[C@@H](O)C1C(=O)OC(C)[C@H](O)/C=C/C=C/C=C/C=C/C=C(\C)C(O)C(O)C(O)C[C@H](O)C[C@H](O)C[C@H](O)C[C@H](O)C[C@@H]1O (some centres not stated),Potency,[2],inactive
same,Potency,[3],inactive
CN1[C@@H]2CC[C@H]1CC(OC1c3ccccc3CCc3ccccc31)C2 (some centres not stated),Potency,[4],inactive
same,max activation,[1],-2.13% (inactive)
same,Potency,[2],inactive
same,Potency,[3],inactive
CCCC(C)C1(CC)C(=O)NC(=O)NC1=O (configuration not stated),max activation,[1],-2.06% (inactive)
same,Potency,[2],inactive
same,Potency,[3],inactive
C[C@@H](Cc1ccccc1)N(C)C,Potency,[10],inactive
same,Potency,[9],inactive
same,Potency,[8],inactive
same,Potency,[2],inactive
same,Potency,[3],inactive
C=CCC1(C(C)CCC)C(=O)N=C(S)NC1=O (configuration not stated),Potency,[10],inactive
same,Potency,[9],inactive
same,Potency,[8],inactive
same,max activation,[1],-2.22% (inactive)
O=C(O)Cc1ccccc1Oc1ccc(Cl)cc1Cl,Potency,[5],inactive
same,Potency,[6],inactive
same,Potency,[11],inactive

# Source: PubChem BioAssay (Tox21)
